The values below come from PubChem BioAssay AID1030 (National Center for Advancing Translational Sciences (NCATS), 2008).

Molecules are shown by their SMILES. In all, about 220,000 compounds went through this assay and about 16,000 (7.3%) were called active. Not shown: some 25% with an inconclusive outcome. Shown is part of a subset that was picked to be rich in actives. A call without a number means that no potency is given here. A number with no mark means an inactive call. The call rests on the fitted dose curve; in most records, active means well fitted inhibition curve with a large enough effect (not every such curve was filed as active); inconclusive means small, poorly fitted or top-dose-only effect, or another doubt; inactive means no such curve, though single readings can be large or run the other way. Square brackets hold non-standard residues; d marks the D form. Peptide text beside a SMILES is read from it. ξ: configuration not given here. ξM = CSCCC(N)C(=O)O
Potency means the concentration at half of the fitted maximal effect.

Chain of Aldehyde dehydrogenase 1A1 (Homo sapiens) (P00352 whole entry, looked up): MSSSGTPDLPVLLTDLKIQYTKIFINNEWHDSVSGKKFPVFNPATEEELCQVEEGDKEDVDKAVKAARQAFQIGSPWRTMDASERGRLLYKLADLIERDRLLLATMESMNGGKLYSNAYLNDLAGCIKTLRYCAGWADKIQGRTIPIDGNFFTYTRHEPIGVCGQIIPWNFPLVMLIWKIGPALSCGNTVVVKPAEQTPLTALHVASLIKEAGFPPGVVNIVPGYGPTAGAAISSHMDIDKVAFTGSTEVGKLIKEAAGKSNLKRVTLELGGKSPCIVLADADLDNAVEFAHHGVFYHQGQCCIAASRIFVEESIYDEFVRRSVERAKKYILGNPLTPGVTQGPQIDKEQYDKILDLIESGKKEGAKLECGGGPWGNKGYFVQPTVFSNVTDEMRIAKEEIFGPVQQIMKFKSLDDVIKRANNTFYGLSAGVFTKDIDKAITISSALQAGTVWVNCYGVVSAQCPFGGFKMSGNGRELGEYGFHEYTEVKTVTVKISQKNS

This assay has as its target Aldehyde dehydrogenase 1A1 (Homo sapiens) (UniProt P00352). Kind of assay: qHTS Assay for Inhibitors of Aldehyde Dehydrogenase 1 (ALDH1A1). As to conditions: Purified ALDH1A1, NADH fluorescence, propionaldehyde substrate; series mostly up to 75.3 µM. (qHTS replaces the single test concentration by a dilution series.)
Consider `O=C(CN1C(=O)CCC1=O)Nc1ccc(S(=O)(=O)N2CCOCC2)cc1`, for which the Potency result was “inactive”. As for `COc1cc(CCC(=O)OCC(=O)Nc2cccc(S(N)(=O)=O)c2)cc(OC)c1OC`, the Potency entry was “inactive”. Still for that read-out and setting: then `C=C(C)CSc1nc(N)c2c3c(sc2n1)CCC3`, with “inactive”. Regarding `O=C(N/N=C/c1ccc(Cl)cc1)c1nc2ccc([N+](=O)[O-])cc2c(=O)[nH]1`, the Potency result is “inactive”.

As to `Cc1c(NC(=O)/C=C/C(=O)O)cccc1[N+](=O)[O-]`, the Potency was 25.1 µM (active). As for `COc1ccc(C(=O)NC(=S)Nc2ccccc2N2CCN(S(C)(=O)=O)CC2)cc1OC`, the Potency is 0.501 µM (active). As for `CCc1ccccc1NC(=O)c1cccs1`, the Potency is 25.1 µM (active). The same measure, in the same setting: then `CC(C(=O)O)n1cnc2sc3c(c2c1=O)CCCC3` (centres undefined), with “inactive”; and `Fc1cccc(CSc2nnc3ccc(-c4ccncc4)nn23)c1`, with “inactive”.

On to `O=C(O)COc1ccc(/C=N/O)cc1Br`, for which the Potency entry is “inactive”. Consider `CCc1ccc(Nc2nnc(SCC(=O)c3ccc4c(c3)NC(=O)CO4)s2)cc1`, for which the Potency is 3.55 µM (active).

Turning to `CCOc1ccc(NCCC(=O)c2ccc3c(c2)OCO3)cc1`, the Potency was 0.631 µM (active). Same read-out and setting: under `CCn1c(SCC(=O)NCC2CCCO2)nc2cc(S(=O)(=O)N3CCCCC3)ccc21` (centres undefined) stands “inactive”; under `CCOP(=O)(OCC)C(Nc1ccc([N+](=O)[O-])cc1)c1ccc(Cl)cc1` (centres undefined), “inactive”. `Cc1nc2nc[nH]n2c(=O)c1C/C=C/c1ccccc1`: the Potency entry is “inactive”. On to `COCC(=O)Nc1nnc(COc2ccccc2)s1`, for which the Potency entry was “inactive”. Take `Cc1nn2cc(-c3ccc(Cl)cc3)cnc2c1Br`: the Potency result was “inactive”. Regarding `COC(=O)C(C)Sc1nc2c(c(=O)n(C)c(=O)n2C)n1Cc1cccc(C)c1` (centres undefined), the Potency is 12.6 µM (active). Regarding `Nc1nnc(SCC(=O)NC2CCCc3ccccc32)s1` (centres undefined), the Potency result is “inactive”.

In the case of `CCOC(=O)C(=Cc1ccccc1OC)C(=O)OCC`, the Potency entry was “inactive”. In the case of `CCN(c1ccccc1)S(=O)(=O)c1cccc(C(=O)O)c1`, the Potency result is “inactive”. As to `Cc1ccc(N2C(=O)C(NC(=O)c3c(F)cccc3F)(C(F)(F)F)C3=C2CC(C)(C)CC3=O)cc1` (centres undefined), the Potency entry is “inactive”. Still for that read-out and setting: then `COC(=O)CNC(=O)C(CCSC)NC(C)=O` (centres undefined) (Ac-[ξM]-Gly-OMe), with “inactive”; and `O=C(CNC(=O)COc1ccccc1)NCCc1ccccn1`, with “inactive”; and `Cc1ccnc(-n2sc3ccccc3c2=O)n1`, with 1.26 µM (active).

As for `Cc1cc(C(=O)N/N=C/c2ccccc2[N+](=O)[O-])c(C)o1`, the Potency result was “inactive”.

Turning to `O=C(NC(=S)Nc1cccc2c(O)cccc12)c1cccc(Br)c1`, the Potency was 3.16 µM (active). On to `COc1ccccc1OCCC(=O)OCC(=O)NCc1ccccc1`, for which the Potency entry is “inactive”. Still for that read-out and setting: then `CN(C)/C=C(/C(=O)c1ccccc1)S(=O)(=O)c1ccc(Cl)cc1`, with “inactive”; and `Cc1c(NC(=O)CSc2nnnn2-c2ccc(C(=O)O)cc2)c(=O)n(-c2ccccc2)n1C`, with “inactive”. `C(=N/Nc1cc(N2CCOCC2)nc(N2CCOCC2)n1)/c1ccccc1`: the Potency entry is “inactive”. Take `O=C(Nc1cccc([N+](=O)[O-])c1)Nc1ccc(Cl)cn1`: the Potency entry was “inactive”.

In the case of `Cc1cccc(N(C(=O)Cc2cccs2)C(C(=O)NCc2ccco2)c2ccncc2)c1` (centres undefined), the Potency result is “inactive”. As to `CC(CCO)Nc1nc2c([nH]1)c(=O)n(C)c(=O)n2C` (centres undefined), the Potency result was “inactive”. On the same count and under the same terms, under `Cc1ccc(S(=O)(=O)N(C)C)cc1NC(=O)c1ccccc1Br` stands “inactive”.

For `Cc1[nH]n(C)c(=O)c1C(=O)c1c(-c2c(Cl)cccc2Cl)noc1C`, the Potency was 8.91 µM (active). On to `COc1cc(C=O)c(Br)cc1OCC(=O)NCc1ccccc1`, for which the Potency result was “inactive”. On to `CCOC(=O)Cc1cc(=O)[nH]c(=O)[nH]1`, for which the Potency entry was “inactive”. Take `CCCCn1c(O)c(N=NC(=O)Cn2c(C(F)(F)F)nc3ccccc32)c2ccccc21`: the Potency is 4.47 µM (active). As to `Cc1ncn(C23CC4CC(CC(O)(C4)C2)C3)n1`, the Potency entry is “inactive”. Same read-out and setting: then `CCCOC(=O)c1[nH]c2c(c1C)C(=O)CC(c1cc(OC)c(OC)c(OC)c1)C2` (centres undefined), with 0.355 µM (active); and `O=C(NNC(=O)C1CCN(c2ncccn2)CC1)c1ccccc1`, with “inactive”; and `Cn1c(=O)c2c(ncn2CC(=O)N/N=C/c2cn[nH]c2-c2ccc(F)cc2)n(C)c1=O`, with “inactive”. The same measure, in the same setting: under `CCOC(=O)/C(C#N)=C/c1ccc(N2CCN(Cc3ccccc3)CC2)cc1` stands “inactive”.

Take `CCC(C)(C)NC(=O)C(c1ccccn1)N(C(=O)c1csnn1)c1ccccc1` (centres undefined): the Potency entry was “inactive”.

Regarding `O=C(c1cccc(F)c1)N1CCC2(CC1)CCN(c1ccccc1)CC2`, the Potency result is “inactive”. In the case of `CCOC(=O)c1sc(NC(=O)CSc2nnc(-c3ccco3)o2)c(C(=O)OCC)c1C`, the Potency result was “inactive”. Consider `COc1cccc(NC(=O)C(C)Oc2ccccc2)c1` (centres undefined), for which the Potency entry is “inactive”. In the case of `O=c1[nH]n2c(=O)c3c([nH]c2c1N=Nc1ccccc1)CCC3`, the Potency result was “inactive”.

Consider `COc1ccc(/C=N/n2c(C)cc(C)cc2=O)cc1`, for which the Potency result was “inactive”. Same read-out and setting: then `Cc1[nH][nH]c(=O)c1C(c1ccc(-c2ccc(Cl)cc2)o1)c1c(C)[nH][nH]c1=O`, with 22.4 µM (active); and `O=C(Nc1ccc2c(c1)OCCO2)c1ccncc1`, with “inactive”; and `CC(C)NC(=S)N1CCN(C(c2ccccc2)c2ccccc2)CC1`, with 10 µM (active). As for `CCn1c(CNc2ccc(OC)cc2)nnc1SCC(=O)c1ccc(OC)cc1`, the Potency is 0.199 µM (active). For `CCOc1ccc(Cn2nnc(C(=O)NCc3ccccc3)c2N)cc1`, the Potency entry was “inactive”. Regarding `CCOC(=O)C1=C(NC(=S)NC(=O)c2ccccc2)c2ccccc2CC1(C)C`, the Potency was 20 µM (active).

For `CCCc1[nH]nc2c1C(c1c(C)nn(-c3ccccc3)c1Cl)C(C#N)=C(N)O2` (centres undefined), the Potency entry is “inactive”.

As for `O=c1[nH]c(N2CCN(Cc3ccc4c(c3)OCO4)CC2)nc2c1CCCC2`, the Potency result was “inactive”. Still for that read-out and setting: under `Cc1cc(C(=O)NNC(=O)CCC2CCCCC2)c(C)o1` stands “inactive”. Turning to `CC1=CC(C)(C)NC(=S)N1c1ccccc1`, the Potency result was “inactive”. Same read-out and setting: then `O=C(O)CC1S/C(=N\N=C/c2ccccc2O)N(c2ccc(O)cc2)C1=O` (centres undefined), with “inactive”.

For the molecule `COc1ccc(OCC(=O)Nc2ccc(N3CCC(C)CC3)cc2)cc1`, the Potency result was “inactive”.

Consider `CCOC(=O)C1=C(O)CSC1=Nc1cccc(Cl)c1`, for which the Potency result was “inactive”. Regarding `Nc1nnc(SCC(=O)Nc2ccc3nc(SCC(=O)Nc4ccccc4)sc3c2)s1`, the Potency result is “inactive”.

Consider `CCOC(=O)N1CCN(C(=S)Nc2ccc(C)cc2C)CC1`, for which the Potency entry was “inactive”. On to `COc1ccc(-c2nnc(SCC(=O)c3ccco3)n2-c2ccccc2)cc1`, for which the Potency entry is “inactive”.

Take `CCN(CC)S(=O)(=O)c1ccc(N2CCCC2)c(NS(=O)(=O)c2cccs2)c1`: the Potency was 0.282 µM (active). Take `C#CCNc1nc(C(C)C)nc2c1nnn2Cc1ccccc1F`: the Potency is 11.2 µM (active). Still for that read-out and setting: under `CCOc1cc(/C=C(/C#N)c2ccc(Cl)cc2)cc(Cl)c1OCC(=O)O` stands “inactive”; under `Cc1ccc(NC(=O)Nc2cccc(C(F)(F)F)c2)nc1`, “inactive”; under `COc1ccccc1/C=C/C=N/n1c(-c2ccc(Cl)cc2Cl)n[nH]c1=S`, 20 µM (active). On to `CCc1nnc(NC(=O)CSc2nc(SC)ns2)s1`, for which the Potency result is “inactive”. On to `CNc1[nH]ncc1[N+](=O)[O-]`, for which the Potency result was “inactive”. Still for that read-out and setting: then `CCNC(=O)c1ccc(OCC(=O)Nc2ccc(F)cc2)c(OC)c1`, with “inactive”; and `CC(=O)NCC(=O)N(Cc1ccco1)C1(C(=O)NC2CCCC2)CCCCC1`, with “inactive”.

Consider `O=C(Nc1cccc(CCc2ccccn2)c1)c1ccc(Cl)cc1`, for which the Potency entry is “inactive”. With `Cc1cc(NC(=O)CSCc2ccccc2C)no1`, the Potency result was “inactive”. As to `CSCC(NS(=O)(=O)c1ccc(C)cc1)C(=O)O` (centres undefined), the Potency entry was “inactive”. For the molecule `CCCCCCCC1(C)NC(=O)N(CC(=O)Nc2cc(C)on2)C1=O` (centres undefined), the Potency result was “inactive”. In the case of `COc1ccccc1NC(=O)C1=C(C)NC(=O)NC1c1ccc(C)s1` (centres undefined), the Potency result was “inactive”. On the same count and under the same terms, then `COC(=O)CSC1=C(C#N)C(c2ccccc2OC)C(C(=O)OC)C(=O)N1` (centres undefined), with “inactive”; and `COc1ccc(/C=C/NC(=O)c2ccc(OC)cc2)cc1`, with 2.82 µM (active). For `COc1ccc(C(=O)CN2C(=O)NC(C)(c3ccc(C)cc3)C2=O)cc1OC` (centres undefined), the Potency result is “inactive”. On to `COc1cccc(C(=O)Nc2nc3ccc(S(C)(=O)=O)cc3s2)c1`, for which the Potency entry is “inactive”.

For the molecule `O=C(CC1SCCNC1=O)Nc1ccc(Cl)c(Cl)c1` (centres undefined), the Potency entry is “inactive”. `COc1ccc(Nc2nc(N)nc(CSC(=S)N3CCC(C)CC3)n2)cc1`: the Potency was 3.16 µM (active). Regarding `Cc1cccc(NC(=O)CSc2nnc(-c3ccco3)o2)c1`, the Potency result is “inactive”.

Consider `Cc1cccc(NC(=O)c2cccc(C(F)(F)F)c2)c1`, for which the Potency entry was “inactive”. The same measure, in the same setting: under `N#C/C(=C\c1ccc(O)c(O)c1)C(=O)NCc1ccccc1` stands “inactive”; under `Cn1c(/C(C#N)=C2/CCCCCN2)nc2ccccc21`, 17.8 µM (active); under `CCCn1c(SCC(N)=O)nnc1C(C)C`, “inactive”. Same read-out and setting: then `Cc1cc(NC(=O)CSc2nccn2-c2ccc([N+](=O)[O-])cc2)no1`, with “inactive”; and `CC(C)(C)OC(=O)N/N=C/c1cn(-c2ccccc2)nc1-c1cccnc1`, with “inactive”. Regarding `Cc1ccc(S(=O)(=O)Nc2nc(N)n(-c3ccccc3)n2)cc1`, the Potency entry was “inactive”.

Turning to `O=C(O)Cc1ccc(NC(=O)c2cccs2)cc1`, the Potency result is “inactive”. As to `COc1cccc(CC(=O)N2CCc3nc(COc4ccccc4)c4c(c3C2)CO[C@@H](C)C4)c1`, the activity, negative = inhibition was 6.69% [at 13.5 µM]. Take `COC(=O)c1c(C)oc2ccc(N(C(=O)Oc3ccccc3)S(=O)(=O)c3ccccc3)cc12`: the Potency result was “inactive”. Turning to `CCOc1ccc(-n2c(N)c(C(=O)NCC3CCCO3)sc2=S)cc1` (centres undefined), the Potency was 15.8 µM (active). `O=C(c1cc(=O)c2ccccc2o1)N1CCN(c2ccccc2)CC1`: the Potency result is “inactive”. Still for that read-out and setting: then `CCCCCCCC1=Cc2ccc(F)cc2C(C(C(=O)OC)C(=O)OC)N1C(=O)OC` (centres undefined), with “inactive”. Same read-out and setting: under `Cc1c(S(=O)(=O)O)ccc(N=Nc2c(O)c(C(=O)O)cc3ccccc23)c1Cl` stands 3.55 µM (active); under `Cc1ccnc(NC(=O)c2ccc(Cl)c([N+](=O)[O-])c2)c1`, “inactive”; under `O=c1cnnc(Nc2ccccc2)[nH]1`, “inactive”. `Cc1ccc(Cl)cc1NC(=O)COC(=O)CC(C)(C)C`: the Potency is 8.91 µM (active). Still for that read-out and setting: under `CC(C)(C)C(=O)N(Cc1ccccc1)c1ccccn1` stands “inactive”; under `Cc1cc(C)nc(/N=C2\NC(=O)CC(C(=O)O)N2c2ccc(Cl)cc2Cl)n1` (centres undefined), “inactive”. Regarding `O=C1NC2(CCCCCC2)C(=O)N1CCS(=O)(=O)Oc1ccccc1`, the Potency result is “inactive”. With `Fc1cc(F)c2nc(N3CCOCC3)sc2c1`, the Potency result was “inactive”. Take `COc1cc(C2C(N3C(=O)c4ccccc4C3=O)C(=O)N2c2ccc(C)c(C)c2)cc(OC)c1OC` (centres undefined): the Potency entry is “inactive”.
